Source: PubChem BioAssay (NCI)
The panel holds about 79,000 compounds, 15% with a hit somewhere; the sample as a whole holds those more often. Activity calls are given as the source filed them. No stated cut-off is given here; in the data, active means growth inhibition above about 70%; inactive means the rest. Where a SMILES comes first, the peptide text is derived from it. The star is where a group is joined. Cbz = O=C(OCc1ccccc1)*

test: NCI Yeast Anticancer Drug Screen. Data for the mec2-1 strain (AID 157); conditions: S. cerevisiae mec2-1 strain, at 50.0 µM, hits give high values
Outline: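 Growth inhibition is read against vehicle-treated controls after compound exposure of the mec2-1 yeast strain, which is defective in DNA damage repair or cell cycle control.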

SMILES | growth inhibition
CCC(COCC(CC)C(=O)O)C(=O)O (stereo not drawn) | 1.1% (inactive)
c1ccc(CCN=C2c3ccccc3-n3cccc32)nc1 | 0.95% (inactive)
Cc1ccc(N2C(=O)CSC2=S)cc1C | -15.7% (inactive)
C=CC(=O)NC(C)C(=O)O (stereo not drawn) | -2.5% (inactive)
COc1ccc(C(=O)/C=C/C(C)=C/C=N/N(C)c2ccccc2)cc1 | 18.4% (inactive)
O=C(O)c1ccc(C2C3C=CC(C3)C2[N+](=O)[O-])cc1 (stereo not drawn) | -18.8% (inactive)
c1ccc(CCc2ccnc3ccccc23)cc1 | 3.1% (inactive)
O=[N+]([O-])c1ccc(Nc2ccccc2)c([N+](=O)[O-])c1 | -12.8% (inactive)
O=C1CCC2c3ccccc3C(=O)C2C1 (stereo not drawn) | 4.2% (inactive)
O=C(NNC(=O)c1ccc2ccccc2c1)c1cccc(Br)c1 | -20.6% (inactive)
N#C/C(=C1\OC(=O)C(c2ccc(Br)cc2)=C1O)c1ccc(Br)cc1 | 2.45% (inactive)
NC(=O)c1csc([C@@H](O)Cc2ccccc2)n1 | 3.5% (inactive)
CN1c2ccccc2C(=O)NC12CCN(Cc1ccccc1)CC2 | -16.3% (inactive)
CSc1nc2c([nH]1)c(=O)n(C)c(=O)n2C | 21.4% (inactive)
CC(Nc1ncccn1)Nc1ncccn1 | 1.8% (inactive)
CCc1nc2c([nH]1)c(=O)n(C)c(=O)n2C | -4.6% (inactive)
O=C(Nc1ccn(C2CCC(CO)O2)c(=O)n1)c1ccccc1 (stereo not drawn) | -3.05% (inactive)
C(=N\c1nc2ccccc2s1)/c1cccs1 | -34% (inactive)
CN(C)Cc1cc(C=O)cc(CN(C)C)c1O | 4.6% (inactive)
ClC1CC/C=C\CC/C=C/CCC1Cl (stereo not drawn) | 48.1% (inactive)

SMILES | growth inhibition
CCOc1ccc2nc(NC(=O)C(=O)C3C(=O)C(CC4C(=O)c5ccccc5C4=O)C(=O)CC3(C)C)sc2c1 (stereo not drawn) | -1.1% (inactive)
CCOC(=O)c1cccc(OCC)c1 | 18.1% (inactive)
CCc1ccccc1NC(=O)NCC(C)C | -20.3% (inactive)
CCNC(=O)Nc1ccccn1 | -1.55% (inactive)
NC(=O)N/N=C/c1cccc2ccccc12 | 9.05% (inactive)
CSc1nc(SC)c2cnn(C3OC(CO)C(O)C3O)c2n1 (stereo not drawn) | -1.1% (inactive)
O=C(NO)C(=O)Nc1ccc(Cl)cc1[N+](=O)[O-] | 28.4% (inactive)
O=c1c(-c2ccccc2)c(O)on1/C=C1/C=CC=N1 | -25.2% (inactive)
CC(=O)OC12C=CC(=O)N1c1ccccc1C(=O)O2 (stereo not drawn) | 8.8% (inactive)
O=c1c2ccccc2nc(-c2ccc(Br)cc2)n1NC1OC(CO)C(O)C(O)C1O (stereo not drawn) | 3.05% (inactive)
COC(=O)N/N=C(/c1nc2ccc([N+](=O)[O-])cc2[nH]c1=O)C(O)c1ccc(OC)c(OC)c1 (stereo not drawn) | 0.35% (inactive)
C=CC(CO)N(CC)CC (stereo not drawn) | 8.7% (inactive)
CC(C)(C)[Si](C)(C)OCC1OC(n2cc(I)c(=O)[nH]c2=O)C(O[Si](C)(C)C(C)(C)C)C1O[Si](C)(C)C(C)(C)C (stereo not drawn) | -16% (inactive)
CC1(C2c3ccccc3CC2OC2CCCCO2)CO1 (stereo not drawn) | -10.6% (inactive)
O=C(NC(CSC(=O)OCc1ccccc1)C(=O)Oc1ccc([N+](=O)[O-])cc1)OCc1ccccc1 (stereo not drawn) | -7.4% (inactive)
O=C1/C(=C/C=C/c2ccccc2)CCC1CNc1ccc(Br)cc1 (stereo not drawn) | -11.7% (inactive)
COc1ccc2c(c1)C1=C(CC2)C(=O)OC1=O | 11.7% (inactive)
COC(=O)C(NC(=O)C(C)NC(=O)C1CCCN1C(=O)CNC(=O)C(CO)NC(=O)C(NC(=O)OCc1ccccc1)C(C)O)C(C)O (stereo not drawn) (Cbz-TSGPAT-OMe; configuration not given here) | -5.9% (inactive)
CC(=O)C(C(C)=O)[N+](=O)[O-].CC(=O)C(C(C)=O)[N+](=O)[O-].[Cu] | -2.95% (inactive)
CN(C)CCCNc1ccc2nnn3c4ccc([N+](=O)[O-])cc4c(=O)c1c23 | 35% (inactive)

test: NCI Yeast Anticancer Drug Screen. Data for the cln2 rad14 strain (AID 165);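 further: 0% = growth equal to vehicle treated cultures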; conditions: S. cerevisiae cln2 rad14 strain, at 50.0 µM, hits give high values
Outline: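 Growth inhibition, relative to vehicle-treated controls, is the read-out. The test organism is a yeast strain with defined genetic alterations, cln2 rad14.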

SMILES | growth inhibition
CCC(COCC(CC)C(=O)O)C(=O)O (stereo not drawn) | 19.1% (inactive)
c1ccc(CCN=C2c3ccccc3-n3cccc32)nc1 | -28.1% (inactive)
Cc1ccc(N2C(=O)CSC2=S)cc1C | -38% (inactive)
C=CC(=O)NC(C)C(=O)O (stereo not drawn) | -7.05% (inactive)
COc1ccc(C(=O)/C=C/C(C)=C/C=N/N(C)c2ccccc2)cc1 | -39.9% (inactive)
O=C(O)c1ccc(C2C3C=CC(C3)C2[N+](=O)[O-])cc1 (stereo not drawn) | 5.85% (inactive)
c1ccc(CCc2ccnc3ccccc23)cc1 | 1.6% (inactive)
O=[N+]([O-])c1ccc(Nc2ccccc2)c([N+](=O)[O-])c1 | -32.2% (inactive)
O=C1CCC2c3ccccc3C(=O)C2C1 (stereo not drawn) | -19.1% (inactive)
O=C(NNC(=O)c1ccc2ccccc2c1)c1cccc(Br)c1 | 10.1% (inactive)
N#C/C(=C1\OC(=O)C(c2ccc(Br)cc2)=C1O)c1ccc(Br)cc1 | 5.3% (inactive)
NC(=O)c1csc([C@@H](O)Cc2ccccc2)n1 | -7.7% (inactive)
CN1c2ccccc2C(=O)NC12CCN(Cc1ccccc1)CC2 | 0.75% (inactive)
CSc1nc2c([nH]1)c(=O)n(C)c(=O)n2C | -1.8% (inactive)
CC(Nc1ncccn1)Nc1ncccn1 | -29.9% (inactive)
CCc1nc2c([nH]1)c(=O)n(C)c(=O)n2C | 16.5% (inactive)
O=C(Nc1ccn(C2CCC(CO)O2)c(=O)n1)c1ccccc1 (stereo not drawn) | -23.8% (inactive)
C(=N\c1nc2ccccc2s1)/c1cccs1 | -5.95% (inactive)
CN(C)Cc1cc(C=O)cc(CN(C)C)c1O | 13.4% (inactive)

SMILES | growth inhibition
ClC1CC/C=C\CC/C=C/CCC1Cl (stereo not drawn) | 32% (inactive)
CCOc1ccc2nc(NC(=O)C(=O)C3C(=O)C(CC4C(=O)c5ccccc5C4=O)C(=O)CC3(C)C)sc2c1 (stereo not drawn) | -29.8% (inactive)
CCOC(=O)c1cccc(OCC)c1 | -43% (inactive)
CCc1ccccc1NC(=O)NCC(C)C | -3.8% (inactive)
CCNC(=O)Nc1ccccn1 | 0.5% (inactive)
CSc1nc(SC)c2cnn(C3OC(CO)C(O)C3O)c2n1 (stereo not drawn) | 3.25% (inactive)
O=C(NO)C(=O)Nc1ccc(Cl)cc1[N+](=O)[O-] | 42% (inactive)
O=c1c(-c2ccccc2)c(O)on1/C=C1/C=CC=N1 | 3.8% (inactive)
CC(=O)OC12C=CC(=O)N1c1ccccc1C(=O)O2 (stereo not drawn) | 29.2% (inactive)
O=c1c2ccccc2nc(-c2ccc(Br)cc2)n1NC1OC(CO)C(O)C(O)C1O (stereo not drawn) | -2.2% (inactive)
COC(=O)N/N=C(/c1nc2ccc([N+](=O)[O-])cc2[nH]c1=O)C(O)c1ccc(OC)c(OC)c1 (stereo not drawn) | 17.7% (inactive)
C=CC(CO)N(CC)CC (stereo not drawn) | 13.3% (inactive)
CC(C)(C)[Si](C)(C)OCC1OC(n2cc(I)c(=O)[nH]c2=O)C(O[Si](C)(C)C(C)(C)C)C1O[Si](C)(C)C(C)(C)C (stereo not drawn) | 14.8% (inactive)
CC1(C2c3ccccc3CC2OC2CCCCO2)CO1 (stereo not drawn) | -10.2% (inactive)
O=C(NC(CSC(=O)OCc1ccccc1)C(=O)Oc1ccc([N+](=O)[O-])cc1)OCc1ccccc1 (stereo not drawn) | -23.8% (inactive)
O=C1/C(=C/C=C/c2ccccc2)CCC1CNc1ccc(Br)cc1 (stereo not drawn) | 16.9% (inactive)
COC(=O)C(NC(=O)C(C)NC(=O)C1CCCN1C(=O)CNC(=O)C(CO)NC(=O)C(NC(=O)OCc1ccccc1)C(C)O)C(C)O (stereo not drawn) (Cbz-TSGPAT-OMe; configuration not given here) | -10.2% (inactive)
CC(=O)C(C(C)=O)[N+](=O)[O-].CC(=O)C(C(C)=O)[N+](=O)[O-].[Cu] | -40.5% (inactive)
CN(C)CCCNc1ccc2nnn3c4ccc([N+](=O)[O-])cc4c(=O)c1c23 | 55.1% (inactive)
